Source: the supplement of paper PMC12494721
Counter-ions that a name gives are not always drawn.

Key:
Conditions in all cases: incubation time: 27 h, anaerobic, 37 °C;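 for the amine columns active = adjusted P below 0.05 in both replicates with a change the same way and a mean fold change under 0.8 or over 1.25; inactive = the rest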
[1] = system: Clostridium sporogenes DSM 1664; assay: growth (OD595) fold change vs plate DMSO controls (fold change (ratio)); higher = more growth
Procedure, shortened: (§1)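 Each value is the mean of 2 biological replicates, and fold changes above 1.5 were set to NA. The underlying readings were taken at 595 nm from shaken anaerobic mGAM cultures in 96-well plates after 27 h at 37 °C. They were blank-subtracted, corrected for compound background using 20 µM compound solutions in water, and converted to OD with a calibration factor of 5. Growth is the fold change relative to the median of the plate DMSO controls.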

Escherichia coli IAI1 [2] = assay: as above
Procedure, shortened: as §1

[3] = system: Klebsiella aerogenes DSM 30053; assay: as above
Procedure, shortened: as §1

[4] = system: Ruminococcus gnavus DSM 108212; assay: as above
Procedure, shortened: as §1

[5] = system: Klebsiella aerogenes DSM 30053; assay: fold change of Histamine concentration vs plate DMSO controls (fold change (ratio)); higher = more amine produced, active = hit call of the paper (significant change in both replicates, either direction)
Procedure, shortened: (§2)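 Each value is the fold change relative to DMSO-only wells on the same plate. Four gut bacterial strains were grown anaerobically in mGAM at 37 °C for 27 h in 80 µL wells, starting at OD 0.1 before a 1:1 dilution, with compounds at 20 µM final (sweeteners 50 µM). Whole cultures were extracted with cold acetonitrile/methanol containing 0.1% formic acid, centrifuged, and amines were quantified by LC–triple-quadrupole MS (dynamic MRM) against external calibration curves with within-batch drift correction. Values are means of 2 biological replicates.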

[6] = system: Clostridium sporogenes DSM 1664; assay: fold change of Tryptamine concentration vs plate DMSO controls (fold change (ratio)); higher = more amine produced, active = hit call of the paper (significant change in both replicates, either direction)
Procedure, shortened: as §2

[7] = system: Ruminococcus gnavus DSM 108212; assay: as above
Procedure, shortened: as §2

Escherichia coli IAI1 [8] = assay: fold change of Putrescine concentration vs plate DMSO controls (fold change (ratio)); higher = more amine produced, active = hit call of the paper (significant change in both replicates, either direction)
Procedure, shortened: as §2

[9] = system: Klebsiella aerogenes DSM 30053; assay: as above
Procedure, shortened: as §2

Escherichia coli IAI1 [10] = assay: fold change of Cadaverine concentration vs plate DMSO controls (fold change (ratio)); higher = more amine produced, active = hit call of the paper (significant change in both replicates, either direction)
Procedure, shortened: as §2

[11] = system: Klebsiella aerogenes DSM 30053; assay: as above
Procedure, shortened: as §2

[12] = system: Ruminococcus gnavus DSM 108212; assay: fold change of 2-Phenylethylamine concentration vs plate DMSO controls (fold change (ratio)); higher = more amine produced, active = hit call of the paper (significant change in both replicates, either direction)
Procedure, shortened: as §2

SMILES | growth [1] | growth (Escherichia coli IAI1 [2]) | growth [3] | growth [4] | fold change of Histamine concentration [5] | fold change of Tryptamine concentration [6] | fold change of Tryptamine concentration [7] | fold change of Putrescine concentration (Escherichia coli IAI1 [8]) | fold change of Putrescine concentration [9] | fold change of Cadaverine concentration (Escherichia coli IAI1 [10]) | fold change of Cadaverine concentration [11] | fold change of 2-Phenylethylamine concentration [12]
O=C(NCCO[N+](=O)[O-])c1cccnc1 [Nicorandil] (20 µM) | 1.03 | 0.985 | 0.928 | 1.35 | 1.06 (inactive) | 1.04 (inactive) | 1.03 (inactive) | 1.05 (inactive) | 1.03 (inactive) | 0.981 (inactive) | 1 (inactive) | 1 (inactive)
NCCNCCNCCNCCN [Tetraethylenepentamine pentahydrochloride] (20 µM) | 1 | 1.1 | 1.02 | 0.923 | 1 (inactive) | 1.03 (inactive) | 0.952 (inactive) | 1.07 (inactive) | 0.994 (inactive) | 0.955 (inactive) | 0.994 (inactive) | 0.967 (inactive)
CC(C)C(=O)Nc1ccc([N+](=O)[O-])c(C(F)(F)F)c1 [Flutamide] (20 µM) | 0.955 | 1 | 0.938 | 1.32 | 1.02 (inactive) | 0.961 (inactive) | 1 (inactive) | 0.977 (inactive) | 1.01 (inactive) | 0.982 (inactive) | 0.981 (inactive) | 1.02 (inactive)
CC[N+](C)(C)Cc1ccccc1Br [Bretylium tosylate] (20 µM) | 1.03 | 1.02 | 1.06 | 0.996 | 0.853 (inactive) | 0.973 (inactive) | 1.03 (inactive) | 1 (inactive) | 0.998 (inactive) | 0.937 (inactive) | 1.02 (inactive) | 1.05 (inactive)
CC1(C)O[C@@H]2C[C@H]3[C@@H]4C[C@H](F)C5=CC(=O)CC[C@]5(C)[C@H]4[C@@H](O)C[C@]3(C)[C@]2(C(=O)CO)O1 [Flurandrenolide] (20 µM) | 0.993 | 1.15 | 0.987 | 1.27 | 0.982 (inactive) | 1.08 (inactive) | 1.16 (inactive) | 1.18 (inactive) | 0.966 (inactive) | 0.954 (inactive) | 1.04 (inactive) | 1.33 (inactive)
CN(C)CCCC1(c2ccc(F)cc2)OCc2cc(C#N)ccc21 (stereo unspecified) [Citalopram hydrobromide] (20 µM) | 0.923 | 0.992 | 0.994 | 1.08 | 0.919 (inactive) | 0.955 (inactive) | 0.845 (inactive) | 0.927 (inactive) | 1 (inactive) | 0.991 (inactive) | 1.01 (inactive) | 0.788 (inactive)
CC(=O)CCCCn1c(=O)c2c(ncn2C)n(C)c1=O [Pentoxifylline] (20 µM) | 1.01 | 0.995 | 1.06 | 0.929 | 1 (inactive) | 1.03 (inactive) | 0.965 (inactive) | 1 (inactive) | 1.02 (inactive) | 1.04 (inactive) | 1.02 (inactive) | 0.947 (inactive)
CCOC(=O)[C@H](CCc1ccccc1)N[C@@H](C)C(=O)N1CCC[C@H]1C(=O)O [Enalapril maleate] (20 µM) | 1.07 | 1.07 | 1.05 | 1.15 | 0.936 (inactive) | 1 (inactive) | 1.09 (inactive) | 1.03 (inactive) | 0.959 (inactive) | 0.967 (inactive) | 1.02 (inactive) | 1.1 (inactive)
CC(=O)N(CC(O)CO)c1c(I)c(C(=O)NCC(O)CO)c(I)c(C(=O)NCC(O)CO)c1I (stereo unspecified) [Iohexol] (20 µM) | 1 | 1.02 | 1.04 | 0.911 | 0.958 (inactive) | 0.975 (inactive) | 1.01 (inactive) | 1.02 (inactive) | 0.997 (inactive) | 0.992 (inactive) | 1 (inactive) | 1.01 (inactive)
CC[C@H]1OC(=O)[C@H](C)[C@@H](O[C@H]2C[C@@](C)(OC)[C@@H](O)[C@H](C)O2)[C@H](C)[C@@H](O[C@@H]2O[C@H](C)C[C@H](N(C)C)[C@H]2O)[C@](C)(O)C[C@@H](C)[C@@H]2N[C@@H](COCCOC)O[C@H]([C@H]2C)[C@]1(C)O [Dirithromycin] (20 µM) | 0.228 | 0.961 | 0.964 | 0.419 | 0.987 (inactive) | 0.0683 (active) | 0.134 (active) | 0.956 (inactive) | 0.991 (inactive) | 0.998 (inactive) | 1.01 (inactive) | 0.146 (active)
CC(C)(Oc1ccc(C2CC2(Cl)Cl)cc1)C(=O)O (stereo unspecified) [Ciprofibrate] (20 µM) | 0.861 | 0.88 | 0.891 | 0.992 | 1.01 (inactive) | 1.04 (inactive) | 0.951 (inactive) | 1.01 (inactive) | 1 (inactive) | 1.03 (inactive) | 0.992 (inactive) | 0.949 (inactive)
O=C(O)c1cc(/N=N/c2ccc(S(=O)(=O)Nc3ccccn3)cc2)ccc1O [Sulfasalazine] (20 µM) | 0.986 | 1 | 1.05 | 0.978 | 0.971 (inactive) | 1.01 (inactive) | 1 (inactive) | 0.913 (inactive) | 0.995 (inactive) | 1.01 (inactive) | 1.01 (inactive) | 0.954 (inactive)
C[C@]12CC[C@H]3[C@@H](CCC4=CC(=O)CC[C@@]43C)[C@@H]1CC[C@@H]2C(=O)CO [Deoxycorticosterone] (20 µM) | 1.18 | 1.09 | 1.02 | 1.11 | 0.959 (inactive) | 0.963 (inactive) | 1.03 (inactive) | 1.25 (inactive) | 0.962 (inactive) | 0.96 (inactive) | 1.03 (inactive) | 1.06 (inactive)
N=C(N)Nc1ccc(C(=O)Oc2ccc3cc(C(=N)N)ccc3c2)cc1 [Nafamostat Mesylate] (20 µM) | 1.04 | 0.933 | 0.99 | 0.967 | 0.92 (inactive) | 0.959 (inactive) | 0.91 (inactive) | 1.04 (inactive) | 1.06 (inactive) | 1.04 (inactive) | 1.01 (inactive) | 0.948 (inactive)
CC[N+](CC)(CC(=O)Nc1c(C)cccc1C)Cc1ccccc1 [Denatonium benzoate] (20 µM) | 0.911 | 1.2 | 1.02 | 1.02 | 0.934 (inactive) | 0.999 (inactive) | 0.99 (inactive) | 1 (inactive) | 0.995 (inactive) | 0.91 (inactive) | 1 (inactive) | 0.945 (inactive)
CCOC(=O)[C@H](CCc1ccccc1)N[C@@H](C)C(=O)N1[C@H](C(=O)O)C[C@@H]2CCC[C@@H]21 [Ramipril] (20 µM) | 1.06 | 0.984 | 1.13 | 1.19 | 0.948 (inactive) | 0.963 (inactive) | 0.966 (inactive) | 0.999 (inactive) | 1.05 (inactive) | 0.964 (inactive) | 1.05 (inactive) | 0.911 (inactive)
Cc1ccnc2c1NC(=O)c1cccnc1N2C1CC1 [Nevirapine] (20 µM) | 0.962 | 0.959 | 1.01 | 0.868 | 0.914 (inactive) | 1 (inactive) | 1.12 (inactive) | 0.955 (inactive) | 1.02 (inactive) | 1.02 (inactive) | 1.01 (inactive) | 1.12 (inactive)
Cc1nc2n(c(=O)c1CCN1CCC(c3noc4cc(F)ccc34)CC1)CCCC2O (stereo unspecified) [Paliperidone] (20 µM) | 0.897 | 1.01 | 0.982 | 1 | 1.05 (inactive) | 0.998 (inactive) | 0.966 (inactive) | 1.06 (inactive) | 1.02 (inactive) | 0.993 (inactive) | 0.986 (inactive) | 0.983 (inactive)
CO[C@@]1(NC(=O)C2SC(=C(C(N)=O)C(=O)O)S2)C(=O)N2C(C(=O)O)=C(CSc3nnnn3C)CS[C@@H]21 (stereo partly specified) [Cefotetan] (20 µM) | 0 | 0.0332 | 0.987 | 1.17 | 0.528 (active) | 0.0152 (active) | 1.08 (inactive) | 0.606 (inactive) | 0.978 (inactive) | 2.18 (active) | 1.1 (inactive) | 1.1 (inactive)
CCc1ccc(CCOc2ccc(CC3SC(=O)NC3=O)cc2)nc1 (stereo unspecified) [Pioglitazone] (20 µM) | 1.3 | 0.963 | 0.988 | 0.816 | 1 (inactive) | 0.918 (inactive) | 0.977 (inactive) | 1.02 (inactive) | 1.01 (inactive) | 0.968 (inactive) | 0.998 (inactive) | 0.904 (inactive)
O=C(O)CCC(=O)c1ccc(-c2ccccc2)cc1 [Fenbufen] (20 µM) | 1.02 | 1.02 | 0.996 | 0.921 | 0.97 (inactive) | 0.991 (inactive) | 1.04 (inactive) | 1.04 (inactive) | 0.989 (inactive) | 0.969 (inactive) | 0.998 (inactive) | 1.06 (inactive)
Fc1ccc(C(c2ccc(F)cc2)N2CCN(C/C=C/c3ccccc3)CC2)cc1 [Flunarizine dihydrochloride] (20 µM) | 1.15 | 1.05 | 1.1 | 0.897 | 0.894 (inactive) | 1.05 (inactive) | 0.851 (inactive) | 1.07 (inactive) | 0.981 (inactive) | 0.979 (inactive) | 1.04 (inactive) | 0.977 (inactive)
N=C(N)NCc1cccc(I)c1 [Iobenguane sulfate] (20 µM) | 0.944 | 0.983 | 0.971 | 0.721 | 0.89 (inactive) | 1 (inactive) | 1.08 (inactive) | 0.949 (inactive) | 0.914 (inactive) | 1.04 (inactive) | 1.1 (inactive) | 1.09 (inactive)
